{"source": "PubChem BioAssay AID628", "about": "(Vanderbilt High Throughput Screening Facility, 2007)", "note": "The whole screen tested about 64,000 compounds, of which about 2,200 (3.4%) were called active. This excerpt belongs to a sample that is enriched for actives. Unmarked numbers belong to inactive results.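 Rule for the calls: active = calcium fluorescence response, raw or row-and-column corrected B-score, differing from the plate sample mean either way at a set confidence level, mostly lower; inactive = the rest.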", "data": [{"target": "Muscarinic acetylcholine receptor M1 (Rattus norvegicus) (UniProt P08482)", "sequence (P08482 whole entry, looked up)": "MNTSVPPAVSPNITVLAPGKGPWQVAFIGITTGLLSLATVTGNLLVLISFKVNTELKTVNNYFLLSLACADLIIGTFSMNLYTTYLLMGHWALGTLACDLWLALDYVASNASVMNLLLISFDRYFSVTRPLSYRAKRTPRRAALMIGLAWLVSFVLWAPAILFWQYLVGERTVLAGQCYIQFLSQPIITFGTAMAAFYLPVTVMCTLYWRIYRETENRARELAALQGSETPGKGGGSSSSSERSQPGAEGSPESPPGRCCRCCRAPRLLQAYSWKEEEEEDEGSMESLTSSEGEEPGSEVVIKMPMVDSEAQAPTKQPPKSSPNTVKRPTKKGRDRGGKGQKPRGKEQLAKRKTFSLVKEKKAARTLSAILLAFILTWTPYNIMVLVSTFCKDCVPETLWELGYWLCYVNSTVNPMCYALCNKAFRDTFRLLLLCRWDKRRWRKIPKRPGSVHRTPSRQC", "test": "blocks the rat M1 muscarinic receptor response to acetylcholine (AID 628)", "settings": "CHO-M1 cells, Fluo-4 calcium, ACh EC80 antagonist mode; at 10 µM; stronger effect = lower value", "values": [{"smiles": "CC(C)CNS(=O)(=O)c1ccc(OCC(=O)Nc2ccc3c(c2)OCO3)c(Cl)c1", "B-score": 0.138}, {"smiles": "CC(C)(C)n1nnc(CCc2nnn(C(C)(C)C)n2)n1", "B-score": 0.866}, {"smiles": "COc1cc(OC)c(NC(=O)c2ccc(Br)o2)cc1Cl", "B-score": 0.263}, {"smiles": "COCCNc1nc(-n2nc(C)cc2C)nc2sc3c(c12)CCCC3", "B-score": -0.584}, {"smiles": "Cc1noc(C)c1CSc1nnc2ccc3ccccc3n12", "B-score": 0.103}, {"smiles": "Cc1ccsc1C(=O)OCC(=O)c1cc(C)n(CC2CCCO2)c1C", "note": "(stereo unspecified)", "B-score": -0.425}, {"smiles": "CCCCCOC(=O)NCCOC(=O)Nc1ccc(C(=O)OCC)cc1", "B-score": "-2.48 (active)"}, {"smiles": "COc1ccc(C(=O)NCCc2ccc(S(N)(=O)=O)cc2)cc1OC", "B-score": -0.216}, {"smiles": "CCOC(=O)c1cccc(NC(=O)C2CCCN(S(=O)(=O)c3cnc[nH]3)C2)c1", "note": "(stereo unspecified)", "B-score": 0.994}, {"smiles": "O=C(NCCCN1CCCCCC1)C1CC(=O)N(C2CCCC2)C1", "note": "(stereo unspecified)", "B-score": "-2.1 (active)"}, {"smiles": "CSCCC(Nc1nc2ccccc2s1)C(=O)O", "note": "(stereo unspecified)", "B-score": 0.99}, {"smiles": "CCCCOC(=O)c1[nH]c(C)c(C(=O)OC)c1C", "B-score": "1.78 (active)"}, {"smiles": "CC(C)(C)OC(=O)c1c(N)n(CCCN2CCCC2=O)c2nc3ccccc3nc12", "B-score": -1.12}, {"smiles": "O=C1NC(Nc2nc3ccccc3s2)(C(F)(F)F)C(=O)N1C1CCCCC1", "note": "(stereo unspecified)", "B-score": "-3.66 (active)"}, {"smiles": "CCCN1CCN(C(=O)Cn2ncc3ccccc32)CC1", "B-score": -0.673}, {"smiles": "CCCCN(C)C(=O)c1ccc2c(c1)N(CC)C(=O)c1ccccc1S2(=O)=O", "B-score": "-2.44 (active)"}, {"smiles": "CN(C)[C@@H]1C(=O)C(C(N)=O)=C(O)[C@@]2(O)C(=O)C3=C(O)c4c(O)ccc(Cl)c4[C@@H](O)[C@H]3C[C@@H]12", "B-score": "-15.3 (active)"}, {"smiles": "Cc1ccc(C)c2[nH]c(=O)c(CCNC(=O)CC(C)C)cc12", "B-score": 0.426}, {"smiles": "Cc1ccc(OCC(O)CN2CCN(CC(O)COc3ccc(C)cc3Cl)CC2)c(Cl)c1", "note": "(stereo unspecified)", "B-score": 0.987}, {"smiles": "CCCCC(CCC(=O)Nc1ccc(C(=O)OCC)cc1)C(=O)O", "note": "(stereo unspecified)", "B-score": 0.867}, {"smiles": "CCCCOC(=O)Nc1nccs1", "B-score": 0.0324}, {"smiles": "CCn1c(SCC(=O)Nc2cc(C)c(Cl)cc2OC)nnc1-c1ccco1", "B-score": 0.0151}, {"smiles": "Cc1cc(C)c2nc(SCCC#N)nc(C)c2c1", "B-score": -0.0173}, {"smiles": "Cc1ccc(C(=O)NC2CCN(C(=O)N3CCOCC3)CC2)cc1", "B-score": -0.472}, {"smiles": "O=C(CCCn1c(=O)[nH]c2cc(Cl)ccc2c1=O)NCCN1CCN(c2ccccc2)CC1", "B-score": "12.4 (active)"}, {"smiles": "CC(=O)N1CCN(c2cccc(C)c2C)CC1", "B-score": 0.482}, {"smiles": "COc1ccc(OC)c(NC(=O)Cn2c(=O)oc3ccccc32)c1", "B-score": -0.343}, {"smiles": "O=C(c1ccc(S(=O)(=O)N2CCOCC2)cc1)N1CCN(c2ccccc2)CC1", "B-score": "-2.93 (active)"}, {"smiles": "Cn1c(SCc2nc3ccccc3s2)nnc1-c1ccc2c(c1)OCO2", "B-score": 0.0691}, {"smiles": "CCSc1nc(=S)n(CC)c(C)c1C(C)=O", "B-score": -0.669}, {"smiles": "CCC1C(C#N)=C(SC)NC2=C1C(=O)CC(C)(C)C2", "note": "(stereo unspecified)", "B-score": -0.0322}, {"smiles": "CCc1ccc(-c2nnn(Cc3nn[nH]n3)n2)cc1", "B-score": 0.0832}, {"smiles": "CCOC(=O)C1CCN(C(=O)C2CCN(S(=O)(=O)c3c(C)noc3C)CC2)CC1", "B-score": 0.0324}, {"smiles": "CCC(c1nnnn1C1CCCC1)N(Cc1cccs1)Cc1cc2cccc(C)c2[nH]c1=O", "note": "(stereo unspecified)", "B-score": "1.98 (active)"}, {"smiles": "COc1cccc2sc(Nc3nc(C)c(C(C)=O)s3)nc12", "B-score": "-5.09 (active)"}, {"smiles": "CCCc1[nH]nc2c1C(c1ccc(Br)s1)C(C#N)=C(N)O2", "note": "(stereo unspecified)", "B-score": 0.255}, {"smiles": "C=CCn1c(=S)[nH]c2nc3c(cc2c1=O)COC(C)(C)C3", "B-score": "-2.69 (active)"}, {"smiles": "Cc1ccc(-n2nc3cc(Cl)c(NC(=O)c4ccco4)cc3n2)cc1", "B-score": 0.0365}, {"smiles": "O=C(O)[C@@H]1CCCN1c1ncnc2sc3c(c12)CCC3", "B-score": 0.0259}, {"smiles": "CCOC(=O)Cn1c(SC)nc2sc3c(c2c1=O)CC(C)(C)OC3", "B-score": -0.00652}, {"smiles": "CC(=O)Oc1cc2c(C(=O)NCCN3CCOCC3)c(C)oc2c2ccccc12", "B-score": -0.671}, {"smiles": "CN(C)S(=O)(=O)c1ccc(Oc2ccc(S(=O)(=O)N(C)C)cc2)cc1", "B-score": -0.154}, {"smiles": "Cc1ccc(NC(=O)C2CC(c3ccc(F)cc3)=NO2)cc1", "note": "(stereo unspecified)", "B-score": 0.326}, {"smiles": "COc1ccc(-n2ncc3c(N4CCCc5ccccc54)ncnc32)cc1", "B-score": 0.508}, {"smiles": "CCC(C)(C)n1nnnc1C(c1cccs1)N1CCN(Cc2ccccc2)CC1", "note": "(stereo unspecified)", "B-score": 0.103}, {"smiles": "Cn1c(=NC(=O)CSCC(=O)N2CCOCC2)sc2ccccc21", "B-score": 0.949}, {"smiles": "Cc1nc2ccccc2c2oc(C(=O)NCCCN3CCC(C)CC3)cc12", "B-score": "-6.51 (active)"}, {"smiles": "CN1CCN(c2ccc(NC(=O)COc3ccc(Cl)cc3Cl)cc2)CC1", "B-score": "-3.05 (active)"}, {"smiles": "Cc1coc2c(O)cc3c(c12)OC1(N2CCCCC2)C(=O)NCCCC31", "note": "(stereo unspecified)", "B-score": 0.313}, {"smiles": "COc1ncnc2c1N=C1CC(C)(C)CC(N)=C1S2", "B-score": "-3.02 (active)"}, {"smiles": "CCOC(=O)c1[nH]c2ccc(OC)cc2c1NC(=O)N1CCOCC1", "B-score": 0.577}, {"smiles": "COc1ccccc1N(CC(=O)N1CCCCC1)S(=O)(=O)c1ccccc1", "B-score": -0.874}, {"smiles": "CCc1ccccc1NC(=O)CSc1nnc([C@@H](NC(=O)OC(C)(C)C)C(C)CC)o1", "note": "(stereo partly specified)", "B-score": -0.00145}, {"smiles": "COc1cccc(NC(=O)Cn2cnc3sc(C)c(S(=O)(=O)N4CCN(C)CC4)c3c2=O)c1", "B-score": 0.144}, {"smiles": "C=C(C)Cn1c(N2CCN(CC)CC2)nc2c1c(=O)[nH]c(=O)n2C", "B-score": 0.423}, {"smiles": "O=c1c(-c2ccccc2)coc2c(CN3CCOCC3)c(O)ccc12", "B-score": -0.686}, {"smiles": "Cn1c(=NC(=O)c2ccco2)sc2cccc(F)c21", "B-score": 0.839}, {"smiles": "CCn1c(SCC(=O)Nc2cc(C)ccc2C)nnc1-c1cnccn1", "B-score": 0.583}, {"smiles": "COc1cccc(OCCOc2cccc(/C=N/n3cnnc3)c2)c1", "B-score": "-2.76 (active)"}, {"smiles": "Cn1c(-c2ccc(F)cc2)cnc1SCC(=O)NCc1ccco1", "B-score": 0.325}, {"smiles": "COc1ccccc1CNC(=O)C1CCN(S(C)(=O)=O)CC1", "B-score": 0.445}, {"smiles": "O=C(NCCC1=CCCCC1)C1CCN(Cc2cnn(-c3ccccc3)c2-n2cccc2)CC1", "B-score": -1.39}, {"smiles": "Cc1[nH]c2ccccc2c1C(=O)CSCC(=O)O", "B-score": -0.627}, {"smiles": "CCn1cc(NC(=O)Nc2ccc(OC)c(OC)c2)c(C(N)=O)n1", "B-score": -0.416}, {"smiles": "CCOC(=O)N1CCC(Nc2c(NCCN3CCN(c4cccc(Cl)c4)CC3)c(=O)c2=O)CC1", "B-score": 0.00829}, {"smiles": "CCOc1ccccc1C(=O)NCCCn1ccnc1", "B-score": "-0.947 (active)"}, {"smiles": "COC(=O)C(NC(C)=O)(Nc1nc2c(s1)CCCC2)C(F)(F)F", "note": "(stereo unspecified)", "B-score": 0.181}, {"smiles": "O=c1/c(=C/c2ccc(CNS(=O)(=O)c3ccccc3)o2)sc2n1CCN=2", "B-score": -1.07}, {"smiles": "COc1cc(C2C(C(=O)Nc3ccc(F)cc3)=C(C)Nc3nc(CCCO)nn32)cc(OC)c1OC", "note": "(stereo unspecified)", "B-score": 0.464}, {"smiles": "c1ccc(CCN2CN=C(Nc3nc4ccccc4o3)NC2)cc1", "B-score": 0.0039}, {"smiles": "O=c1c2c(nc3n1CCCCC3)sc1c(O)cccc12", "B-score": -0.992}, {"smiles": "CN(C)Cc1c(C#N)c2ccccc2n1C", "B-score": 0.566}, {"smiles": "COc1ccc(C(CC(=O)O)NC(=O)Cc2ccccc2)cc1", "note": "(stereo unspecified)", "B-score": -0.777}, {"smiles": "CCc1ccccc1N(CC(=O)NCCSCc1ccco1)S(C)(=O)=O", "B-score": 0.00624}, {"smiles": "Cc1ccc(-c2noc(CCC(=O)Nc3ccccc3N3CCN(C)CC3)n2)cc1", "B-score": "-3.17 (active)"}, {"smiles": "CCN(c1ccc2c(c1)OCO2)S(=O)(=O)c1cc(Br)cc2c1N(C(=O)C1CC1)CC2", "B-score": -0.598}, {"smiles": "Cc1cc2c(cc1C)NC(c1ccccn1)C1=C(CC(C)(C)CC1=O)N2", "note": "(stereo unspecified)", "B-score": "2.52 (active)"}, {"smiles": "Cc1cc(C)c(C#N)c(SCc2[nH]nc3c2C(c2ccccc2)C(C#N)=C(N)O3)n1", "note": "(stereo unspecified)", "B-score": 0.363}, {"smiles": "CC1(C)CC(=O)C=C(NCCCNC2CCCCC2)C1", "B-score": -0.705}, {"smiles": "Cc1cccc2cc(CN(Cc3cccs3)C(c3nnnn3C3CCCC3)C(C)C)c(=O)[nH]c12", "note": "(stereo unspecified)", "B-score": 0.279}, {"smiles": "Cc1ccc(-c2nn(-c3ccccc3)cc2CN(Cc2ccccc2)C(=O)CCC(=O)O)o1", "B-score": -0.258}, {"smiles": "COc1cc(Cl)c(C)cc1NC(=O)CSc1nnc(-c2ccco2)n1CC(C)C", "B-score": "-3.28 (active)"}, {"smiles": "CCOc1cccc(C(=O)Nc2cccnc2)c1", "B-score": 1.02}, {"smiles": "Cc1c(C(=O)NCC2CCCO2)sc2nc(-c3ccccc3)cn12", "note": "(stereo unspecified)", "B-score": 0.0376}, {"smiles": "Cc1cc(Cl)c(S(=O)(=O)NCc2cccnc2)cc1OCC(N)=O", "B-score": 0.63}, {"smiles": "CCC(=O)c1ccc(OCC(O)CN2CC(C)OC(C)C2)cc1", "note": "(stereo unspecified)", "B-score": 0.0196}, {"smiles": "CCOC(=O)C1(C(F)(F)F)N=C(N(C)C)OC(N(C)C)=N1", "B-score": 0.0434}, {"smiles": "CC(=O)N1CCN(C(=O)c2cccc(S(=O)(=O)Nc3ccc(C)cc3)c2)CC1", "B-score": -0.171}, {"smiles": "COc1ccccc1N1CCN(C(=O)CSc2nnc(-c3ccoc3C)o2)CC1", "B-score": -1.48}, {"smiles": "CC(C)(C)n1nnnc1C(c1cccs1)N(Cc1cccnc1)CC1CCCO1", "note": "(stereo unspecified)", "B-score": "-5.58 (active)"}, {"smiles": "CCCN1CCN(CCCNC(=O)CN2C(=O)COc3ccccc32)CC1", "B-score": 0.138}, {"smiles": "CCC1=C(C(=O)OC)C(c2cc(OC)ccc2OC)C(C#N)=C(N)O1", "note": "(stereo unspecified)", "B-score": 0.513}, {"smiles": "COC(=O)Cc1cc(=O)n(-c2nc3ccccc3s2)[nH]1", "B-score": 0.181}, {"smiles": "CSC1=NCCN1C(=O)c1ccc(S(=O)(=O)N2CCOCC2)cc1", "B-score": -0.648}, {"smiles": "CCN1C(=O)/C(=C\\N2CCN(c3ccccc3)CC2)SC1=S", "B-score": 0.399}, {"smiles": "Cc1cc(=O)oc(C)c1C(=O)NCc1ccc(F)cc1", "B-score": -0.775}]}]}
